Screening results: PubChem, several laboratories
An excerpt weighted towards active compounds, which were near 2.3% of everything screened.
HSP90 refold inh – HSP90 inhibitors, primary screen, cell lysate, luminescence | Heat shock protein HSP 90 (rabbit reticulocyte lysate; luciferase refolding) | Rabbit reticulocyte lysate, luciferase refolding luminescence, 3 h | inhibition, % at 5.6 µM | hit rate 0.91% among 290,000 | AID 1789, 2009;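 active means inhibition above the screen-wide mean plus 3 SD, computed separately per campaign, cut at about 16% in these data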;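 further: inhibitors lower the luminescence because luciferase stays unfolded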
SENP8 block-1 – SENP8 protease inhibitors, primary screen, biochemical, luminescence. purified SENP8, Z-RLRGG-aminoluciferin cleavage. Sentrin-specific protease 8 (Homo sapiens), Q96LD8. AID 2540, 2010. inhibition, % at 10 µM. hit rate 1.2% among 330,000; in the data active means inhibition above about 50%
Target sequence (Q96LD8 whole entry, looked up): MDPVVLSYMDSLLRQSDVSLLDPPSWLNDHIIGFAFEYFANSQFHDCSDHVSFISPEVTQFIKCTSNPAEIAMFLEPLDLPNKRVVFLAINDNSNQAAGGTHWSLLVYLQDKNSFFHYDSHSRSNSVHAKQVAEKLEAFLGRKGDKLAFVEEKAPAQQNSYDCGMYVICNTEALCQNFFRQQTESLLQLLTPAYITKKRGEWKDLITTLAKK
SENP7 inh – SENP7 protease inhibitors, primary screen, biochemical, luminescence, uHTS; recombinant SENP7, Z-RLRGG-aminoluciferin luminescence, 40 min; inhibition, % at 5 µM; hit rate 1.5% among 330,000; AID 434973, 2010;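 active means inhibition above about 50% at the single test dose, limit read from the data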
Target sequence (Q9BQF6 706-1050 limits assumed): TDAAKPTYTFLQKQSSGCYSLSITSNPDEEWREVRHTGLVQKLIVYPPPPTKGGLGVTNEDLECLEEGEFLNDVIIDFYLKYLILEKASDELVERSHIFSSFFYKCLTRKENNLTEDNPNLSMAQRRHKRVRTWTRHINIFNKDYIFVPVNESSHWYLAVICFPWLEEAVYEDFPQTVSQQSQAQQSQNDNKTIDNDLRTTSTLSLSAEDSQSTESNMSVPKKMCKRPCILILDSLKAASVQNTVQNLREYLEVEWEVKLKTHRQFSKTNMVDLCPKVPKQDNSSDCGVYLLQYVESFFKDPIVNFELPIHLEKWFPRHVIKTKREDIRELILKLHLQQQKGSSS
SENP8 block-2 – human SENP8 protease inhibitors, primary screen, biochemical, fluorescence, Nedd8 protein substrate, uHTS | Sentrin-specific protease 8 (Homo sapiens), Q96LD8 | recombinant SENP8 | inhibition, % at 20 µM | hit rate 0.64% among 360,000 | AID 602440, 2012; in the data active means inhibition mostly above about 40%, no sharp cut-off; inactive means mostly below about 27%
SENP6 block – SENP6 protease inhibitors, primary screen, biochemical, luminescence, uHTS | Sentrin-specific protease 6 (Homo sapiens), Q9GZR1 | Recombinant SENP6 catalytic domain, aminoluciferin luminescence | inhibition, % at 10 µM | hit rate 1.8% among 330,000 | AID 2599, 2010;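 active means inhibition above about 50% at the single tested dose, limit read from the data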
LGR2 antag – inhibitors of bursicon-induced LGR2 CRE-luciferase signal, primary screen, cell-based, HEK293, CRE-luciferase reporter, bursicon stimulation; inhibition, % at 9.99 µM; Drosophila bursicon receptor LGR2 (rickets); bursicon-stimulated, 4 h; AID 720647, 2013; hit rate 0.35% among 380,000;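 active means drop in luminescence signal, shown as inhibition above about 50% in the replicate tests, limit read from the data, passing the limit was not always enough; inconclusive means probably only some replicates passing the limit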;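 further: agonist challenge used bursicon conditioned medium at about half maximal strength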
HSP90 inh confirm – HSP90 inhibitors, confirmation, cell lysate, luminescence. rabbit reticulocyte lysate, luciferase refolding luminescence, 3 h. inhibition, % at 5.9 µM. AID 1846, 2009. shares compounds with HSP90 refold inh. hit rate 64% among 2,300; in the data active means inhibition above about 18%
luciferase ctr – firefly luciferase inhibitors, HSP90 counter-screen, confirmation, artefact control for HSP90 inhibitor project, biochemical, luminescence, triplicate. AID 1847, 2009. hit rate 48% among 2,300. inhibition, % at 5.9 µM. purified native firefly luciferase. shares compounds with HSP90 refold inh;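 active means inhibition above the mean inhibition of all tested sample wells plus 3 SD, cut at about 10% in these data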
SENP8 conf – SENP8 protease inhibitors, retest, confirmation, biochemical, luminescence, single concentration. shares compounds with SENP7 inh. Recombinant SENP8, Z-RLRGG-aminoluciferin luminescence, 60 min. inhibition, % at 12.5 µM. hit rate 40% among 6,200. AID 488912, 2010;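 active means mean inhibition across replicates above about 50%, limit read from the data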
SENP6 conf – SENP6 protease inhibitors, confirmation, biochemical, luminescence, single concentration; shares compounds with SENP7 inh; recombinant SENP6, Z-RLRGG-aminoluciferin luminescence; inhibition, % at 12.5 µM; hit rate 58% among 6,200; AID 488915, 2010
SENP7 conf – SENP7 protease inhibitors, retest, confirmation, biochemical, luminescence, single concentration; hit rate 69% among 6,200; inhibition, % at 12.5 µM; shares compounds with SENP7 inh; AID 488917, 2010; recombinant SENP7, Z-RLRGG-aminoluciferin luminescence, 40 min
Casp3 select – caspase-3 protease inhibitors, confirmation, selectivity assay for SENP inhibitor project, biochemical, single concentration; shares compounds with SENP7 inh; purified caspase-3, Z-DEVD-aminoluciferin luminescence, 60 min; inhibition, % at 12.5 µM; hit rate 60% among 6,200; AID 488918, 2010;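 active means mean inhibition above about 50%, limit read from the data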
Luc interf – counter-screen for SENP inhibitors: luminescence interference; shares compounds with SENP7 inh; Pre-incubated SENP8/Z-RLRGG-aminoluciferin, luciferase luminescence interference; inhibition, % at 12.5 µM; hit rate 39% among 6,200;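 active means mean inhibition above about 50% when retested at one dose, limit read from the data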
Of the large screens only hits and unclear results are named; the others gave an inactive call (follow-up assays come after a bar, where shown).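 How the source made its calls, unless noted: active means mean inhibition above about 50% in the one-dose retest (limit read from the data); inactive means the rest.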

COc1ccccc1NC(=O)N[C@H]1CC[C@H](CC(=O)N[C@H](C)c2ccccc2)O[C@@H]1CO	none (no result: HSP90 refold inh, SENP8 block-1, SENP7 inh, SENP8 block-2, SENP6 block)
CCc1ccc(CCC(=O)Nc2nccs2)o1	none (no result: LGR2 antag)
COCC(=O)NC[C@@H]1N[C@@H](CO)[C@H]1c1ccc(-c2ccccc2F)cc1	none (no result: HSP90 refold inh, SENP8 block-1, SENP7 inh, SENP8 block-2, SENP6 block)
Oc1cccc2c(NC(=S)Nc3ccc(SC(F)F)cc3)cccc12	SENP8 block-1 52.8, SENP6 block 85.1 | SENP8 conf inactive | SENP6 conf inactive | SENP7 conf inactive | Casp3 select inactive | Luc interf inactive
C[C@H](CO)N1C[C@H](C)[C@H](CN(C)C(=O)Nc2ccc(C(F)(F)F)cc2)Oc2c(NC(=O)CCCCCC(=O)Nc3ccccc3N)cccc2C1=O	none (no result: HSP90 refold inh, SENP8 block-1, SENP7 inh, SENP8 block-2, SENP6 block)
O=C(NCCc1ccccc1)[C@H]1[C@H](CO)[C@H]2Cn3c(cccc3=O)[C@H]2N1Cc1cccnc1	none (no result: HSP90 refold inh, SENP8 block-1, SENP7 inh, SENP8 block-2, SENP6 block)
CCOC(=O)c1c(NC(=O)c2ccco2)n(C2CCCCC2)c2nc3ccccc3nc12	SENP8 block-1 51, SENP6 block 73 (no result: LGR2 antag) | SENP8 conf inactive | SENP6 conf inactive | SENP7 conf inactive | Casp3 select inactive | Luc interf inactive
Nc1ccc2nc(-c3ccccc3)c(-c3ccccc3)nc2c1	none
COc1ccc(CCC(=O)N2CCN(S(=O)(=O)c3cccc(C(F)(F)F)c3)CC2)cc1OC	none (no result: HSP90 refold inh)
COc1cc(N=Nc2c(O)c3ccccc3[nH]c2=O)c(OC)cc1N=Nc1ccccc1	none (no result: LGR2 antag) | HSP90 inh confirm inactive | luciferase ctr inactive
COc1ccc(-c2nsc3c(N4CCCC4)ncnc23)cc1	HSP90 refold inh 29, SENP7 inh 74, SENP6 block 52 (no result: LGR2 antag) | HSP90 inh confirm 60 | luciferase ctr 42 | SENP8 conf inactive | SENP6 conf inactive | SENP7 conf 51 | Casp3 select 58 | Luc interf inactive
O/C(=C\c1nc2ccccc2nc1/C=C(\O)c1ccccc1)c1ccccc1	none (no result: LGR2 antag)
CN(C)c1ccc(N=Nc2ccc(C(=O)O)cc2)cc1	HSP90 refold inh 31, SENP8 block-1 86, SENP7 inh 87, SENP6 block 93 | HSP90 inh confirm 53 | luciferase ctr 84 | SENP8 conf 89 | SENP6 conf 91 | SENP7 conf 101 | Casp3 select 73 | Luc interf 58
O=C(O)c1ccc(N/N=C/c2c(F)cccc2Cl)cc1	HSP90 refold inh 80, SENP8 block-1 96, SENP7 inh 98, SENP6 block 97, LGR2 antag 76 | HSP90 inh confirm 82 | luciferase ctr 76 | SENP8 conf 100 | SENP6 conf 101 | SENP7 conf 104 | Casp3 select 96 | Luc interf 99
COc1ccc(S(=O)(=O)N(C)C[C@@H]2Oc3c(NS(=O)(=O)c4ccc(Cl)cc4)cccc3C(=O)N([C@@H](C)CO)C[C@@H]2C)cc1	none (no result: HSP90 refold inh, SENP8 block-1, SENP7 inh, SENP8 block-2, SENP6 block)
CCn1c(NCc2ccc(N(C)C)cc2)nc2ccccc21	none (no result: LGR2 antag)
COc1ccc(-c2cc(C(=O)O)c(C)o2)cc1OC	HSP90 refold inh 76.4, SENP8 block-1 73.4, SENP7 inh 82.0, SENP6 block 87.4 (no result: LGR2 antag) | HSP90 inh confirm 89.8 | luciferase ctr 64.6 | SENP8 conf 84.6 | SENP6 conf 83.9 | SENP7 conf 96.6 | Casp3 select 90.2 | Luc interf 84.6
COc1ccccc1-c1nc(-c2ccc(Br)o2)no1	SENP8 block-1 78.0, SENP7 inh 77.8, SENP6 block 83.0 | SENP8 conf inactive | SENP6 conf 59.3 | SENP7 conf 55.2 | Casp3 select inactive | Luc interf 64.8
Cc1ccc(Nc2nc(N)c3ccccc3n2)cc1Cl	SENP8 block-1 96.6, SENP7 inh 98.2, SENP6 block 97.1, LGR2 antag 71.9 | SENP8 conf 98.8 | SENP6 conf 99.7 | SENP7 conf 103.3 | Casp3 select 93.4 | Luc interf 85.4
Cc1nc(NC(=O)c2ccccc2)sc1-c1csc(NCCc2ccccc2)n1	HSP90 refold inh 41.8, SENP7 inh 56.6, SENP6 block 63.0 (no result: LGR2 antag) | HSP90 inh confirm 19.3 | luciferase ctr inactive | SENP8 conf inactive | SENP6 conf inactive | SENP7 conf inactive | Casp3 select inactive | Luc interf inactive
CCOC(=O)CNC(=O)c1sc(NC(=O)c2ccccc2)nc1C	none (no result: LGR2 antag)
O=S(=O)(O)c1ccc(N=Nc2ccccc2)cc1	SENP8 block-1 51.5, SENP7 inh 50.6, SENP6 block 67.4 | SENP8 conf inactive | SENP6 conf inactive | SENP7 conf 70.6 | Casp3 select 76.4 | Luc interf 53.1
Cc1ccc(-c2nc(N/N=C/c3ccncc3)c3ccccc3n2)cc1	HSP90 refold inh 47, SENP8 block-1 89, SENP7 inh 89, SENP6 block 88 (no result: LGR2 antag) | HSP90 inh confirm 80 | luciferase ctr 56 | SENP8 conf inactive | SENP6 conf inactive | SENP7 conf inactive | Casp3 select inactive | Luc interf inactive
